# Bioassay records: PubChem, National Center for Advancing Translational Sciences (NCATS)
# An excerpt weighted towards active compounds, which were near 2.1% of everything screened.
# FUS suppressor – suppressors of FUS proteinopathy in yeast; S. cerevisiae FUS-expressing, growth rescue, OD600, 24 h; Potency, µM (series often up to 76.6 µM), actives largely listed as activators; 390,000 compounds, 0.24% hits;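 further: plate controls were DMSO vehicle for no effect and reference control for full effect; nearly all actives have a fitted effect of over 55% in size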
#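 Quantitative HTS measuring growth restoration of FUS-toxic yeast. Galactose-induced cells (OD 0.005) were exposed 24hr at 30C to compounds at several concentrations, then absorbance at 600 nm was recorded.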
# aSyn yeast inh – rescues yeast growth from alpha-synuclein toxicity. Yeast expressing alpha-synuclein, growth rescue, BacTiter-Glo, 24 h. 370,000 compounds, 0.14% hits. Potency, µM (titrated, usually from 46.1 µM), without a hit: top-dose growth rescue (activation), most hits filed as activators; further: % of control where 0% means no effect; nearly all actives have a fitted effect of over 65% in size
#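 Screening used galactose-induced yeast with toxic alpha-synuclein levels, exposed to compound for 24 hr at 30 deg C. Cell growth, read with BacTiter-Glo luminescence, gave the measured signal.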
# Abeta yeast res – A-beta toxicity reversal in yeast; Potency, µM (highest dose often 46.1 µM), hits mostly activators; yeast expressing A-beta42, growth rescue, OD600, 48 h; response scale: 0% DMSO, 100% iron-clioquinol control; 410,000 compounds, 0.063% hits; further: nearly all actives have a fitted effect of over 55% in size
#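 Yeast A-beta toxicity model in growth medium with pinned compounds, 48 h at 30 C; growth read as absorbance at 600 nm. Normalized to FeCl3/clioquinol equimolar mix (positive) and DMSO (negative).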
# TDP-43 yeast inh – inhibitors of TDP-43 toxicity in yeast; TDP-43 expressing yeast growth rescue, BacTiter-Glo, 24 h; Potency, µM (top dose mostly 46.1 µM), for inactives: top-dose growth rescue (activation), actives largely listed as activators; 410,000 compounds, 1.8% hits; AID 652104; further: % of control where 0% means no effect; nearly all actives have a fitted effect of over 50% in size
#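 Growth rescue of TDP-43-toxic yeast measured as ATP luminescence (BacTiter-Glo). Cells grown to mid-log in raffinose, induced in galactose at OD600=0.02, exposed to compound 24 hr at 30 deg C.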
# * hit, by the source's call; i = inactive; ? = inconclusive; nt = no result shown; [ ] = another dose, or the depositor's remark. The call rests on the fitted dose curve; in most records, active means well fitted curve in the direction sought with a large enough effect; inconclusive means small, poorly fitted or top-dose-only effect, or another doubt; inactive means no such curve, though single readings can be large; an effect the other way counts as inactive or inconclusive. Potency means the concentration at half of the fitted maximal effect.
SMILES,FUS suppressor,aSyn yeast inh,Abeta yeast res,TDP-43 yeast inh
COc1ccc(-c2cc(-c3ccc(OC)c(OC)c3)n[nH]2)c(O)c1,nt,-7%,i,?
O=C(c1cccs1)N1CCN(c2ccc([N+](=O)[O-])cc2F)CC1,i,2%,i,21%
O=C(COCc1cc(-c2cccs2)on1)Nc1cc(Cl)ccc1O,i,nt,i,6%
Cc1ccc(CSc2nc(=O)c3c(C)cc(C)nc3n2C2CC2)cc1,?,nt,i,3.2µM*
CC1=CC2=NC(=O)/C(=C\c3cccn3CCOc3cc(C)ccc3C)C(=N)N2O1,i,5%,i,16µM*
Cc1ccc(S(=O)(=O)N2CCN(c3nc(Nc4ccccc4O)nc4ccccc34)CC2)cc1,nt,20%,nt,nt
Cc1nn(-c2ccccc2)c(OC(=O)C(C)(C)C)c1Sc1ccccc1,i,nt,i,?
COc1cccc(/C=c2/[nH]c(=O)/c(=C\c3cccc(OC)c3OC)[nH]c2=O)c1OC,nt,0%,nt,nt
O=C(CSc1nc2c([nH]c3ccccc32)c(=O)n1-c1ccccc1F)Nc1cccc(C(F)(F)F)c1,i,13%,i,10%
O=[N+]([O-])c1ccc(CNc2cccc(Cl)c2)s1,i,?,i,18µM*
O=C(c1ccc(Cl)cc1)N1CCN(c2ccccn2)CC1,i,nt,nt,nt
O=C(/C=C/c1ccc(F)cc1)NC(=S)NNC(=O)[C@H]1C[C@@H]1c1ccccc1,i,10µM*,?,6.3µM*
Cc1ccc(S(=O)(=O)Nc2ccc(C(=O)N3CCN(c4ccccc4O)CC3)cc2)cc1[N+](=O)[O-],13µM*,0%,i,-10%
CCOc1ccc(/C=C/c2cc[n+](C)c3ccccc23)cc1OCC,nt,0%,nt,nt
COc1cccc(NC(=O)Cc2ccccc2)c1,i,-5%,i,-4%
C#CCOCCOCCOCCNc1nc(N2CCN(C(=O)CCCCCCCCCCNC(=O)[C@@H](CCSC)n3cc(CCO)nn3)CC2)nc(N2CCN(C(=O)CCCCCCCCCCNC(=O)[C@H](CCC(=O)O)n3cc(CCCCCN)nn3)CC2)n1,11µM*,-21%,i,19%
CNC(=O)c1ccc(Nc2nnc(-c3ccc(C)c(S(=O)(=O)NC(C)(C)C)c3)c3ccccc23)cc1,i,nt,i,-5%
CCN(CC)/[N+]([O-])=N/OCOC(=O)C(C)c1ccc(CC(C)C)cc1 (stereo not given),nt,11%,nt,nt
Cc1cc(C)c(C)c(S(=O)(=O)N2CCN(C(=S)NCC3CCCO3)CC2)c1C (stereo not given),?,22%,?,22µM*
CC(C)Cc1ccc(CN2C(C(C)C)C(=O)N(Cc3cn(CCC4OCCO4)nn3)CCS2(=O)=O)cc1 (stereo not given),?,8%,i,11µM*
Cc1ccc(O)c(-c2cc(-c3ccccc3F)[nH]n2)c1,i,-14%,i,20%
CCOC(=O)/C(=C\c1ccccc1)C(=O)c1cc(C(C)=O)c(Nc2ccccc2)s1,i,28%,i,-11%
CCOc1ccc2nc(N3CCN(C(=O)c4ccco4)CC3)sc2c1,i,nt,i,?
O=C(COc1ccccc1C(=O)Nc1ccccc1)Nc1ccccc1Cl,nt,1%,nt,nt
Cc1nc2c(-c3ccccc3)c(C)nn2c(C)c1CCC(=O)N1CCN(c2ccccc2)CC1,i,nt,i,13µM*
SMILES,FUS suppressor,aSyn yeast inh,Abeta yeast res,TDP-43 yeast inh
Cc1cc(Cl)ccc1OCCCC(=O)N1CCN(S(=O)(=O)c2ccccc2)CC1,i,18%,i,14µM*
COc1ccc(N2CCN(C(=O)c3cn(C4CCCC4)c(=O)c4c3c3ccccc3n4C)CC2)cc1,?,14%,i,20µM*
CN(c1ccccc1)c1cc(Br)nc(Br)c1,i,0%,i,14µM*
O=C(CNS(=O)(=O)c1cccc(Cl)c1)OCc1csc(-c2ccccc2)n1,nt,?,i,11%
COC1=C(Nc2ccc(OC)cc2)C(=O)C(OC)=C(Nc2ccc(OC)cc2)C1=O,i,-1%,i,21%
COc1ccc(OC)c(NC(=O)CCc2c(C)nc3c(-c4ccccc4)c(C)nn3c2C)c1,?,nt,i,20µM*
CC(CCc1ccccc1)NC(=O)c1nnc(Cc2ccc(Cl)cc2)o1 (stereo not given),i,27%,i,22µM*
CC(=O)N1CCCc2cc(S(=O)(=O)N(C)CC(=O)Nc3ccc(C(C)C)cc3)ccc21,i,nt,i,15%
O=C(c1ccccc1)C(I)(I)N1CCOCC1,nt,0%,nt,nt
Cc1ccc(-n2ncc(C(=O)NCc3ccc4c(c3)OCO4)c2C2CCN(C(=O)OC(C)(C)C)CC2)c(C)c1,?,nt,?,9%
CCN(CC)c1ccc(C(=C2C=CC(=[N+](CC)CC)C=C2)c2ccc(N(CC)CC)cc2)cc1,35µM*,-78%,i,-97%
CC(=O)/C=C\c1ccc(OC(=O)c2cccnc2)cc1,i,9%,i,20µM*
CN(C)c1ccc(C(O)c2cc3ccccc3s2)cc1 (stereo not given),i,14µM*,?,16%
Cc1cc(C)c(C(=O)N2CCCC(Nc3ccc(F)cc3)C2)o1 (stereo not given),i,0%,i,24%
CC(CCl)n1c(=O)c2ccccc2n1C(=O)c1ccccc1 (stereo not given),i,-11%,i,11µM*
c1ccc(-n2ncc3c(N4CCN(CCOc5cccc6ccccc56)CC4)ncnc32)cc1,i,-1%,i,20µM*
COCCNC(=O)c1ccccc1NS(=O)(=O)c1ccc(Br)s1,i,2%,i,-22%
Cc1[nH]cnc1/C=N\NC(=O)c1cccc(S(=O)(=O)N(C)C)c1,i,nt,nt,nt
CCCCCCN1C[C@@H](n2cc(COC(=O)c3ccccc3)nn2)[C@H](O)C[C@@H]1c1ccccc1,i,25µM*,i,19%
Cc1cccc(C)c1OCC(=O)Nc1ccc2c(c1)OCCO2,i,0%,i,14µM*
Cc1cccc(Cn2c(COc3ccccc3)nc3ccccc32)c1,i,?,i,18µM*
COc1ccccc1C(=O)O/N=C(/c1ccncc1)c1ccc([N+](=O)[O-])cc1,nt,14%,i,28µM*
CCc1ccccc1NC(=O)c1ccc2c(O)c(S(=O)(=O)c3ccccc3)c(=O)[nH]c2c1,i,nt,i,?
CCOC(=O)CSc1nnc2c3ccccc3n(C)c2n1,i,-1%,i,13µM*
C/C(=N\Nc1ccccc1Cl)c1ccc(-n2ccnc2)cc1,i,0%,i,7.1µM*
SMILES,FUS suppressor,aSyn yeast inh,Abeta yeast res,TDP-43 yeast inh
Cc1cc(C)cc(NC(=O)CCCn2c3ccccc3c(=O)c3ccccc32)c1,i,nt,i,?
N#C/C(=C\c1ccc[nH]1)Sc1nc2ccccc2s1,i,3%,i,22µM*
O=C(NCCOCCO)C(=O)Nc1c2c(nn1-c1ccc(F)cc1)CSC2,i,nt,i,20%
O=C(NC(=S)NCc1ccccc1Cl)c1cccs1,nt,-14%,i,18µM*
CN(C)c1cc(F)c(C=O)cc1F,nt,0%,nt,nt
CC1(c2ccc(Cl)cc2)CC(C)(C)N(C(=O)c2ccccc2)c2ccccc21 (stereo not given),i,nt,i,-9%
CCc1ccc(-c2cc(C)no2)cc1S(=O)(=O)Nc1ccc(Cl)cc1,?,nt,i,22µM*
COc1ccccc1CNc1ncnc2c1cnn2-c1ccccc1,i,0%,i,16µM*
